The source made the active and inactive calls.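 The calls were made as follows, unless noted: active = inhibition above 20% together with a positive visual image hit; inconclusive = visual image hit but inhibition not above 20%; inactive = no visual image hit.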

Results on six compounds are retold here after PubChem BioAssay.

A short description of experiment [1]: inhibitors of TNFa-induced NFkB p65 translocation, primary screen, imaging, HUVEC, MLSMR starter and 10KST1 sets (AID 438).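 Also: compound added about 3h40 before a 20 min TNFalpha stimulation.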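 As to inhibition: signal is the nuclear over cytoplasmic p65 intensity ratio per well.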 Conditions: HUVEC TNFa-induced p65 nuclear translocation; cell count: measured here: nuclei count (cytotoxicity indicator), at 2.08 µM; inhibition: at 2 µM, stronger effect = higher value, 0% TNFa-plus-vehicle, 100% no-TNFa wells.
Experiment [2] can be described thus: reduction of polyQ htt aggregates in cells – imaging, exon1htt(103Q)mCFP cells, high-content imaging, primary screen (AID 483;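 active = visual image review flags a hit and inhibition of aggregation exceeds 20%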;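 also: compound exposure lasted 3 days before fixation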;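 as to nuclei count: percent of the per-plate median nuclei count of sample wells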). Conditions: exon1htt(103Q)mCFP cell line, aggregate imaging, at 2 µM; inhibition of aggregation: stronger effect = higher value; nuclei count: measured here: cell count, toxicity.
Experiment [3] is described as follows: endothelial E-selectin expression blockers – imaging, HUVEC, immunofluorescence, MLSMR starter and 10KST1 sets, primary screen (AID 487;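 active = visually confirmed hit in the image check and inhibition above 20%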;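 as to inhibition: signal is fraction of cell area covered by stained E-selectin grains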;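 as to nuclei count: 100% = median nuclei count of all wells on the same plate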). Conditions: HUVEC TNFalpha-induced E-selectin immunofluorescence imaging, at 2 µM; inhibition: stronger effect = higher value; nuclei count: measured here: cell number, toxicity.
The nature of experiment [4]: Primary imaging screen for DUSP6 inhibitors that restore phospho-Erk in transfected HeLa cells, chemical complementation (AID 609;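 active = compounds giving at least 50% inhibition in the cell-based MKP-3 phosphatase rescue imaging test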;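 as to inhibition: phospho-Erk level distribution per well compared with pooled transfected vehicle control wells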). As to conditions: HeLa MKP-3 transfected, phospho-Erk imaging KS statistic, at 10 µM, cells stimulated with TPA for 15 min.
Experiment [5] has as its target Dual specificity protein phosphatase 6 (Homo sapiens) (UniProt Q16828). The description is as above. As to conditions: HeLa MKP-3 transfected, phospho-Erk imaging KS statistic; at 10 µM; stronger effect = higher value; cells stimulated with TPA for 15 min.
Experiment [6] has as its target Voltage-gated potassium channel subunit beta-2 (Rattus norvegicus) (UniProt P62483). The experiment is described as follows: inhibitors of rat Kvbeta2 reductase activity – biochemical, NADPH fluorescence, primary screen (AID 622;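 active = fluorescence slope higher than the sample average by over 3 SD, cut at about -0.22 in these data, passing the limit was not always enough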;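 also: slope of raw intensity against log time taken from 70 to 1610 s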). Conditions: recombinant KvBeta, 4-cyanobenzaldehyde reduction, at 10 µM, stronger effect = higher value.
The target is the same in experiment [7]. In words: enhancers of rat Kvbeta2 NADPH turnover – biochemical, NADPH fluorescence, primary screen (AID 623;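 active = NADPH fluorescence slope more negative than the mean of all samples by about 3 SD, 99.7% confidence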;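 also: fluorescence intensity change per second fitted from 20 to 320 s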). Conditions: Recombinant KvBeta, NADPH fluorescence decrease slope, 10 min; at 10 µM; stronger effect = lower value.
The target in experiment [8] is Muscarinic acetylcholine receptor M4 (Homo sapiens) (UniProt P08173). The experiment is described as follows: M4-linked GIRK flux change, two-sided – cell-based, HEK293 M4/GIRK, thallium flux, BTC-AM, M4 allosteric agonist project, primary screen (AID 625;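 active = fluorescence slope after compound addition differing from the mean of all tested samples at 99.7% confidence, mostly higher but some lower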;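 also: thallium influx through GIRK channels coupled to M4 in HEK293 cells with BTC-AM dye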). Conditions: at 10 µM, actives lie on both sides.
Chain of Muscarinic acetylcholine receptor M4 (Homo sapiens) (P08173 whole entry, looked up): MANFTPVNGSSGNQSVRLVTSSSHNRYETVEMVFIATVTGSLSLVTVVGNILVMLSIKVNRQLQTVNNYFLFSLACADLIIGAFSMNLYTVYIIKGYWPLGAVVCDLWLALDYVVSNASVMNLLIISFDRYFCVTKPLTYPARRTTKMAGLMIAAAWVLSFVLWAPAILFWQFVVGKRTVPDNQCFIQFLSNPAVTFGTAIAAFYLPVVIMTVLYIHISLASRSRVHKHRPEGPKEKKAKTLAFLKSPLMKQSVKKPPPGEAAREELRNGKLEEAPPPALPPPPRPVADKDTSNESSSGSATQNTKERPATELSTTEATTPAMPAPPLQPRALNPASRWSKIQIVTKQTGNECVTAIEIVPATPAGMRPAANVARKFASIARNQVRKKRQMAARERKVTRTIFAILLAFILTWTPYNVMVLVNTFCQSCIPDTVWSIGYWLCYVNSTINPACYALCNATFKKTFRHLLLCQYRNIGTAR
Experiment [9] in a line: inhibitors of larval lipid processing in zebrafish, primary screen, whole organism, PED6 fluorescence, gall bladder and intestine (AID 686;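 active = a full or partial loss of lipid-probe fluorescence in the fish gall bladder, intestine or both, judged by eye; inactive = no fluorescence loss, or compound toxic to the fish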;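 also: larvae 5 to 7 days old with five fish per well; signal comes from phospholipase A2 cleavage of quenched PED6 carried via bile; overnight exposure to compound and PED6 before scoring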). Conditions: Zebrafish larvae PED6 lipid processing, fluorescence scoring; screened at 20 µM (by protocol).
The nature of experiment [10]: loss of swimming-algae plug formation – whole organism, Chlamydomonas reinhardtii, WT vs cilia-less mutant, absorbance, 96-well, primary screen (AID 463189;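 active = inhibition at or above 50% relative to wild type and mutant plate controls; inactive = inhibition below 50%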;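 also: 0% = wild type cc124 cells in DMSO and 100% = ciliumless bld1 mutant cells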). Conditions: Chlamydomonas reinhardtii gravitaxis, OD600 absorbance, 2 days; at 10 µM; stronger effect = higher value.
Experiment [11] in a line: blockers of RIG-like receptor reporter activation – cell-based, Sendai virus stimulus, luciferase, 10K MLSCN set, TLR/RLR signaling modifier project, primary screen (AID 602276;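 active = inhibition at or above 50% at 10 µM; inactive = inhibition below 50%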;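 also: firefly luciferase from ISG56 promoter only with Renilla not read in this screen; 0% = Sendai virus plus DMSO and 100% = medium plus DMSO without virus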). Conditions: HEK293 RL24 IRF3 luciferase reporter, at 10 µM, stronger effect = higher value. For orientation: A reporter such as luciferase makes a cellular process visible.
A short description of experiment [12]: TLR3 IRF3 reporter activation blockers – cell-based, poly I:C stimulus, luciferase, 10K MLSCN set, primary screen (AID 602277;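 active = inhibition of the reporter signal at or above 50%; inactive = inhibition below 50%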). As to conditions: HEK293-TLR3 RL24 IRF3 luciferase reporter, at 10 µM, stronger effect = higher value.
Experiment [13] concerns the target Alpha-2C adrenergic receptor (Homo sapiens) (UniProt P18825). The experiment is described as follows: compounds altering alpha2C-coupled GIRK flux – cell-based, HEK293 alpha2C/GIRK1/2, thallium flux, primary screen (AID 624;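 active = fluorescence slope after compound addition differing from the mean of all screened samples at 99.7% confidence, in either direction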;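 also: slope of fluorescence ratio to pre-addition baseline per second over 15 to 24 s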). As to conditions: thallium flux BTC fluorescence, at 10 µM, actives lie on both sides.
Setting [14] is: measured here: cell density z-score.
Where [15] appears, read: measured here: nuclear c-Myc green intensity z-score.
Setting [16] is: measured here: nuclear pErk red intensity z-score, stronger effect = higher value.

Chain of Alpha-2C adrenergic receptor (Homo sapiens) (P18825 whole entry, looked up): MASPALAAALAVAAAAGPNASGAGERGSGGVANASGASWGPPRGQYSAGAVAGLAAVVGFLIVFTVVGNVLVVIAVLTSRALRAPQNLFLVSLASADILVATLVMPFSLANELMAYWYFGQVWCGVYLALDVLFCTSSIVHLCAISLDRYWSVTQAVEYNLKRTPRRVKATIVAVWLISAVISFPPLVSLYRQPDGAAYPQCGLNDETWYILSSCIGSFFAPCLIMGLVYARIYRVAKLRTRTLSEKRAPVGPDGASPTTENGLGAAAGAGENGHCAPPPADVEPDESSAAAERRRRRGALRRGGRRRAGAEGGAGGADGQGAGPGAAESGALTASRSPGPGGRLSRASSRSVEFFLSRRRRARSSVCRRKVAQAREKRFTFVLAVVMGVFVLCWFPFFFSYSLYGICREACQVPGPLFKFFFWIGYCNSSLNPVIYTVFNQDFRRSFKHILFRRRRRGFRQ
Chain of Dual specificity protein phosphatase 6 (Homo sapiens) (Q16828 whole entry, looked up): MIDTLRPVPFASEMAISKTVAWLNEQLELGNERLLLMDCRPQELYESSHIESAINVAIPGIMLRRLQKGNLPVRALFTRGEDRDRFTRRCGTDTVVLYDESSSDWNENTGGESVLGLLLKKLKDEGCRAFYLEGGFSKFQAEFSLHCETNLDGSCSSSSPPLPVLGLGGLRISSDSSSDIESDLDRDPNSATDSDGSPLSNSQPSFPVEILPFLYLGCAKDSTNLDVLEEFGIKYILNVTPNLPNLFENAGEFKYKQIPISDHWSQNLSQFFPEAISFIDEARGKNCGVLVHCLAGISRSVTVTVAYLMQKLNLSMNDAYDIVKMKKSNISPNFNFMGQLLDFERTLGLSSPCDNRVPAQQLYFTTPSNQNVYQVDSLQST
Chain of Voltage-gated potassium channel subunit beta-2 (Rattus norvegicus) (P62483 whole entry, looked up): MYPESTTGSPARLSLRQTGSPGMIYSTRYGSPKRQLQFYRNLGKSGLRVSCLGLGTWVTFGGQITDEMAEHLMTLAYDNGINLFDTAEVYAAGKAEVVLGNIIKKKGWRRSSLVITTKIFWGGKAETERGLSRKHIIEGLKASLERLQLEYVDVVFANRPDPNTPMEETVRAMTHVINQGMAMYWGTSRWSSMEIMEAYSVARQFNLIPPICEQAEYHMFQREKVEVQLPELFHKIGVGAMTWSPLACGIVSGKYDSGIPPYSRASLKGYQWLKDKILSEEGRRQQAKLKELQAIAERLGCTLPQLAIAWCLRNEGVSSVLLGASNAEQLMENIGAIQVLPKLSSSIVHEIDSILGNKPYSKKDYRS

What is called inhibition is the change of the read-out against control, counted positive when it falls. As for `Nc1nnnn1/N=C/c1ccccn1`, the cell count in [1] was 568. The inhibition is -2.8% (inactive) in experiment [1]; -155% (inactive) in experiment [3]; 34.3% (inactive) in [5]; 26.1% (inactive) in experiment [10]; -14.9% (inactive) in experiment [11]; -32% (inactive) in experiment [12]. The inhibition of aggregation in [2] is -8.1% (inactive). The nuclei count came to 98.2% in experiment [2] and 142% in experiment [3]. Further, the z-score in experiment [4] (setting [14]) is 1.54; in experiment [4] (setting [15]), -1.1; in [4] (setting [16]) it was -0.159. In addition, the fluorescence slope in experiment [6] was -0.513 (inactive); in experiment [8], 0.00549 (inactive). Further, the NADPH fluorescence slope in experiment [7] is -6e-05 (inactive). Besides, the call in experiment [9] was inactive.
As to `COc1ccccc1OCC(O)COC(N)=O` (centres undefined), the cell count in [1] worked out at 634. The inhibition in experiment [1] is 2.6% (inactive); in experiment [5] it was 19% (inactive); in experiment [10], -8.84% (inactive); in experiment [11], 9.33% (inactive); in [12], 35.1% (inactive). Further, in experiment [2], the inhibition of aggregation was -4.9% (inactive). In addition, in experiment [2], the nuclei count amounted to 109%. Further, the z-score in [4] (setting [14]) is -1.14; in experiment [4] (setting [15]), 0.796; in experiment [4] (setting [16]) it was 1.17. Also, the fluorescence slope in experiment [6] is -0.507 (inactive). In addition, the NADPH fluorescence slope in experiment [7] was -3.9e-05 (inactive). The slope in experiment [13] is 0.00504 (inactive). For the same compound, the call in [9] was inactive.
In the case of `Nc1ccc(S(=O)(=O)Nc2ncccn2)cc1`, the cell count in experiment [1] is 603. In addition, the inhibition was -1.5% (inactive) in [1]; -68.8% (inactive) in experiment [3]; 5.79% (inactive) in experiment [5]; -12.2% (inactive) in [10]; 15.1% (inactive) in [11]. In addition, the inhibition of aggregation in experiment [2] was -4.1% (inactive). For the same compound, the nuclei count worked out at 87.5% in experiment [2] and 130% in [3]. Further, the z-score was 1.12 in experiment [4] (setting [14]), -1.89 in experiment [4] (setting [15]) and 1.02 in [4] (setting [16]). Besides, the fluorescence slope in experiment [6] was -0.5 (inactive). Also, in [7], the NADPH fluorescence slope is -6.3e-05 (inactive). In addition, the slope in experiment [13] is 0.00507 (inactive). For the same compound, the call in experiment [9] was inactive.
For the compound `Cn1c(Cl)cnc1C1CC(=O)c2cc(Cl)ccc2O1` (centres undefined), the cell count in experiment [1] came to 637. The inhibition in experiment [1] is -11.8% (inactive); in [3], -161% (inactive); in [5] it was 15.9% (inactive); in [10], -12.2% (inactive); in experiment [11] it was 16.5% (inactive); in experiment [12] it was 35% (inactive). Besides, the nuclei count was 0.8% in [2] and 112% in experiment [3]. The results for the z-score in [4] (setting [14]), in experiment [4] (setting [15]) and in [4] (setting [16]) were -0.672, -0.603 and -2.4, respectively. Also, the fluorescence slope in experiment [6] was -0.562 (inactive). Moreover, the NADPH fluorescence slope in experiment [7] is -8.8e-06 (inactive). Further, the slope in experiment [13] is 0.00554 (inactive). Besides, the result in [9] was inactive.
Turning to `COc1ccc2c(C)nc(Nc3nc(C)cc(C)n3)nc2c1`, in [1], the cell count was found to be 644. Moreover, the inhibition in experiment [1] is -5.8% (inactive); in [5] it was -5.95% (inactive); in [10], -4.58% (inactive); in experiment [11], 14% (inactive); in experiment [12], 20% (inactive). In addition, the inhibition of aggregation in [2] is -15.4% (inactive). The compound further yielded a nuclei count in [2] of 116%. Besides, the z-score in experiment [4] (setting [14]) is -1.03; in experiment [4] (setting [15]), 0.468; in experiment [4] (setting [16]), -0.248. Moreover, the fluorescence slope in experiment [6] is -0.534 (inactive). Also, in [7], the NADPH fluorescence slope was -1e-05 (inactive). For the same compound, in experiment [13], the slope was 0.00447 (inactive). The compound was classed as inactive in experiment [9].
Regarding `CC[C@H](C)C(=O)O[C@H]1C[C@@H](C)C=C2C=C[C@H](C)[C@H](CC[C@@H]3C[C@@H](O)CC(=O)O3)[C@H]21`, the cell count in [1] amounted to 724. The inhibition in experiment [1] was -11.9% (inactive); in experiment [3], -93.9% (inactive); in [5] it was 21.2% (inactive); in experiment [10] it was 14.3% (inactive); in [11] it was -4.78% (inactive); in experiment [12], 49.1% (inactive). For the same compound, the inhibition of aggregation in [2] is 0.4% (inactive). Also, the nuclei count amounted to 105% in experiment [2] and 122% in [3]. The z-score in experiment [4] (setting [14]) was 0.18; in experiment [4] (setting [15]), -1.59; in experiment [4] (setting [16]), -0.22. Besides, the slope in experiment [13] is 0.00586 (inactive). Moreover, the result in [9] was inactive.
